Our source for the activation values is PubChem BioAssay AID493087 (The Scripps Research Institute Molecular Screening Center, 2011).

The whole screen tested about 340,000 compounds, of which about 240 (0.071%) were called active.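 Rule for the calls: active = activation above the mean of all tested compounds plus 3 SD, set per screening campaign (cut at about 17% in these data); inactive = the rest.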 The list comes from a sample in which actives are over-represented; it also holds similar structures and randomly drawn compounds.

The test deals with Insulin-degrading enzyme (Homo sapiens) (UniProt P14735). The test can be described thus: enhanced cellular IDE Abeta cleavage – fluorescence polarization, HEK cells, FAbeta-B substrate, primary screen (AID 493087). Conditions: at 5.96 µM, stronger effect = higher value, 0% vehicle, 100% cell-free pure enzyme wells. In general terms: Fluorescence polarisation rises when a labelled molecule tumbles more slowly, as on binding a larger partner.
Insulin-degrading enzyme (Homo sapiens), sequence (P14735 whole entry, looked up): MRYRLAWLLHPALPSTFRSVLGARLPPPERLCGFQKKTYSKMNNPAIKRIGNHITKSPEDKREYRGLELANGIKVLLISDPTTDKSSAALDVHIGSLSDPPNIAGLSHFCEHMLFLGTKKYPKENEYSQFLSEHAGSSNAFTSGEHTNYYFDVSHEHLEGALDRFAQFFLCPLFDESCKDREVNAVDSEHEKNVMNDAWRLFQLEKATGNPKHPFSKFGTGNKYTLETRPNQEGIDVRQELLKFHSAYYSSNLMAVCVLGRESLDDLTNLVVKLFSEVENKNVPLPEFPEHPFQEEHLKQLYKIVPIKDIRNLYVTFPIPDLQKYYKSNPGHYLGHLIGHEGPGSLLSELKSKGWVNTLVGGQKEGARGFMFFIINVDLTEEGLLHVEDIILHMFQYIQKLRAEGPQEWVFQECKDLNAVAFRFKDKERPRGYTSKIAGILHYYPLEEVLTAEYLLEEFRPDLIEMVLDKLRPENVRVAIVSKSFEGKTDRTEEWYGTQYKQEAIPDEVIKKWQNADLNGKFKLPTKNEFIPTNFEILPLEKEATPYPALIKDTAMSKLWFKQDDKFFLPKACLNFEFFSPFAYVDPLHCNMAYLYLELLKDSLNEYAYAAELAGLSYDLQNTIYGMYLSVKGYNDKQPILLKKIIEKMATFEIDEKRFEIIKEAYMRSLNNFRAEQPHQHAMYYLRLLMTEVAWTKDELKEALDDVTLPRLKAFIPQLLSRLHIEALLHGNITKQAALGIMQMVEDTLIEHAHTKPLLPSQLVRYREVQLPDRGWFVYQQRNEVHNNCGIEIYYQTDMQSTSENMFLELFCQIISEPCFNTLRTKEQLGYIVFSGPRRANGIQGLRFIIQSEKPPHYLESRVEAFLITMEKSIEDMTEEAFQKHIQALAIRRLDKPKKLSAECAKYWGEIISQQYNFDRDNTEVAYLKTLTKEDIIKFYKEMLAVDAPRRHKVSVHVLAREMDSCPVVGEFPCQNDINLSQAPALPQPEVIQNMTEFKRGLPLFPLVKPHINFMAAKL
Take `C#CCOCCOCCOCCNc1nc(N2CCN(C(=O)[C@H](CCCN=C(N)N)n3cc(C(N)[C@@H](C)CC)nn3)CC2)nc(N2CCN(C(=O)[C@H](CO)n3cc([C@@H](N)C(C)C)nn3)CC2)n1` (stereo partly drawn): the activation was -0.94% (inactive).
To `Cc1ccc(CC(=O)N(C)CC(=O)N(CC(C)C)c2c(N)n(CC(C)C)c(=O)[nH]c2=O)cc1C` belongs -3.16% (inactive); to `CCOC(=O)/C=C/c1ccc(C(F)(F)F)cc1S(=O)(=O)NC(C)(C)C`, -1.81% (inactive); to `Cc1ccc(C(c2nnnn2CS(=O)(=O)c2ccc(C)cc2)N2CCC(C)CC2)cc1` (stereo not drawn), 6.3% (inactive).
To `Brc1ccccc1C1Nc2cccc3cccc(c23)N1` belongs 8.61% (inactive); to `COC(=O)C1=CN(Cc2ccc(OC)cc2)C=C(C(=O)OC)C1c1ccc(O)c(OC)c1`, 5.83% (inactive).
To `Cc1cccc(CCNC(=O)Cn2ncc3c([nH]c4ccc(C)cc43)c2=O)c1` belongs 4.1% (inactive).
In the case of `NC(=O)COC(=O)c1ccc2c(c1)C(=O)N(Cc1ccco1)C2=O`, the activation was 1.77% (inactive).
The result for `CCOC(=O)C1(CC2CCCCO2)CCN(Cc2nc(-c3cccs3)oc2C)CC1` (stereo not drawn) reads -1.12% (inactive); that for `CCN1CCN(C(=O)C2(NC(=O)Nc3cccc(F)c3)CCCCC2)CC1`, 4.93% (inactive); that for `CN(Cc1cccs1)C(=O)CN1C(=O)c2ccccc2S1(=O)=O`, 0.93% (inactive).
The result for `O=C(NCCc1ccc(F)cc1)c1ccc2nccnc2c1` reads -0.11% (inactive); that for `COC1C(CO)OC(n2cnc3c(=S)nc(N)[nH]c32)C1O` (stereo not drawn), -9.08% (inactive).
As for `COc1ccc(C2=NOC(C(=O)NCc3ccco3)C2)cc1OC` (stereo not drawn), the activation is -0.49% (inactive).
The result for `CN(C)S(=O)(=O)c1ccc(N2CCCC2=O)c([N+](=O)[O-])c1` reads 5.59% (inactive).
Turning to `COc1ccc(S(=O)(=O)c2c[nH]c(=S)[nH]c2=O)cc1Cl`, the activation is -1.33% (inactive).
As to `CN1CCC(=NNC(=O)CN(c2cccc(Cl)c2)S(C)(=O)=O)CC1`, the activation is 2.41% (inactive).
On to `O=C(CN1C(=O)NC(Cc2ccccc2)(Cc2ccccc2)C1=O)NCC1CCCCC1`, for which the activation was 2.02% (inactive).
The result for `CCc1cc(=O)oc2cc(OCC(=O)N3CCCc4ccccc43)ccc12` reads -2.67% (inactive).
For the molecule `O=C(CN1C(=O)CC(c2ccccc2)=Nc2ccccc21)NC1CCCCC1`, the activation was 1.38% (inactive).
`CC12CCCCC1=CC(=O)CC2` (stereo not drawn): the activation is 3.28% (inactive).
As to `Cc1ccc(S(=O)(=O)N2CC(C)N(S(C)(=O)=O)C2)cc1` (stereo not drawn), the activation is 2.36% (inactive).
With `COCC1CCN(C(=O)CCc2nnc(C3(c4ccc(Cl)cc4)CCC3)o2)C1` (stereo not drawn), the activation is 0.92% (inactive).
As to `CCC(Cc1ccccc1)NS(=O)(=O)c1ccc2c(c1)NC(=O)CS2` (stereo not drawn), the activation was 4.18% (inactive).
`O=C(NCCCN1CCOCC1)c1ccc2c(c1)N(Cc1cccc(F)c1)C(=O)c1ccccc1S2`: the activation is 0.8% (inactive).
To `CN1CCN(CCCNC(=O)c2ccc(/C=C3\Oc4ccccc4N(Cc4ccc(Cl)cc4)C3=O)cc2)CC1` belongs -0.17% (inactive).
The result for `CCN1CCN(CCNC(=O)c2ccc(/C=C3/Sc4ccccc4N(Cc4cccc(C)c4)C3=O)cc2)CC1` reads 24.8% (active).
To `CCC1CCCCN1C(=S)Nc1ccc(C(C)=O)cc1` (stereo not drawn) belongs 1.79% (inactive); to `CCOC(=O)c1cc2c(=O)n3ccccc3nc2n(CC(C)C)c1=NC(=O)c1c(-c2c(F)cccc2Cl)noc1C`, 1.41% (inactive).
`CC1(C)CC(N2CCN(C(c3ccccc3)c3ccccc3)CC2)=CC(=[N+]2CCCCC2)C1`: the activation was 0.04% (inactive).
Regarding `Oc1c(CN2CCOCC2)ccc(CN2CCOCC2)c1O`, the activation was -3.83% (inactive).
Take `c1ccc2c(c1)CCc1snnc1-2`: the activation is 2.79% (inactive).
The result for `NC1=NOC(=O)C1C1CCCCC1` (stereo not drawn) reads 5.24% (inactive); that for `COC(=O)Nc1ccc(S(=O)(=O)N(C)CC(F)(F)C(F)F)cc1`, 3.58% (inactive); that for `Brc1ccc(/C=N/N2CCN(C3c4ccccc4-c4ccccc43)CC2)s1`, -7.03% (inactive).
The result for `CCc1ccc(C(=O)NNC(=O)C2CCN(c3ncnc4sc(C)c(C)c34)CC2)cc1` reads -11.5% (inactive).
To `COc1ccc(C(=O)NCCn2nc(C)cc2C)cc1OC1CCN(C(C)=O)CC1` belongs 1.62% (inactive); to `O=c1nc(N2CCOCC2)nc2n1CCO2`, -0.31% (inactive).
Take `Cc1ccc(S(=O)(=O)/N=C(\CN2CCOCC2)N2CCOCC2)cc1`: the activation was -5.66% (inactive).
For the molecule `COc1cc2[nH]c(O)c(C=O)c2cc1OC`, the activation is -5.21% (inactive).
The result for `COc1ccc(C(=O)Nc2cc(C)ccc2NC(=O)COc2ccccc2)cc1` reads 0.16% (inactive); that for `CCS(=O)(=O)c1ccc(O)c(NC(=O)COc2ccc(Cl)cc2)c1`, 0.73% (inactive).
The result for `Cc1ccc(O)c(NC(=S)NC(=O)COc2ccc(Br)cc2)c1` reads 18.1% (active).
The result for `Cc1cc(C)n2nc(C(=O)Nc3cccc(S(=O)(=O)N4CCOCC4)c3)nc2n1` reads 1.61% (inactive); that for `COc1ccc([C@H]2CC(=O)C=C(/C=C/c3ccc(Cl)cc3)C2)cc1`, 3.83% (inactive).
With `COCc1cc(C)n(CC(=O)NCC2CCCO2)c(=O)c1C#N` (stereo not drawn), the activation is -1.81% (inactive).
To `COc1ccc(CCNC(=O)COC(=O)C2CC2C)cc1` (stereo not drawn) belongs 3.39% (inactive); to `O=C(CCCCCCCC(=O)N1CCCCC1)N1CCCCC1`, -0.9% (inactive).
